Results filed as inconclusive are left out. Activity calls are given as the source filed them. The calls were made as follows: active = hit-call score of the fitted dose curve at least 0.9, where 1 is the maximum; inconclusive = response in the unintended direction; inactive = score below 0.9.
Key:
[1] = molecular target: Type-1 angiotensin II receptor (Homo sapiens) (UniProt P30556); assay: NVS_GPCR_hAT1: NovaScreen (NVS) G Protein-Coupled Receptor Assay for human Angiotensin II receptor type 1 (AT1) (AID 2283263)
Method in brief: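 Membranes from KAN-TS cells; radioligand competitive displacement, 3 h, filtration and scintillation counting. Single-point duplicate screen at 25 uM, then concentration-response up to 50 uM for hits; loss of signal fitted versus DMSO.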

[2] = molecular target: human Leukotriene B4 Receptor 1 (LTB4-BLT1), LTB4R (gene 1241) (UniProt Q15722); assay: NVS_GPCR_hLTB4_BLT1: NovaScreen (NVS) G Protein-Coupled Receptor Assay for human Leukotriene B4 Receptor 1 (LTB4-BLT1) (AID 2283271)
Method in brief: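 Radioligand displacement binding on receptor extracted from human neutrophils, cell-free, 1 h after dosing; filter-based scintillation counting. Primary screen in duplicate at 25 uM, actives retested in concentration-response up to 50 uM; loss of signal versus DMSO.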

[3] = molecular target: human Histamine 1 Receptor (H1), HRH1 (gene 3269) (UniProt P35367); assay: NVS_GPCR_hH1: NovaScreen (NVS) G Protein-Coupled Receptor Assay for human Histamine 1 Receptor (H1) (AID 2283268)
Method in brief: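 Cell-free radioligand displacement at human H1 receptor, 1 h, filter scintillation counting; primary screen 25 uM in duplicate, hits in concentration series; loss of binding fitted vs DMSO.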

[4] = molecular target: Muscarinic acetylcholine receptor M1 (Homo sapiens) (UniProt P11229); assay: NVS_GPCR_hM1: NovaScreen (NVS) G Protein-Coupled Receptor Assay for human Muscarinic, M1 Receptor (AID 2283270)
Method in brief: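 Cell-free radioligand displacement using membrane protein extracted from CHO cells, read by filter-based scintillation counting 1 h after dosing. Loss of bound signal fitted versus DMSO; primary screen single concentration 25 uM in duplicate, actives followed by concentration series.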

[5] = molecular target: Muscarinic acetylcholine receptor M3 (Homo sapiens) (UniProt P20309); assay: NVS_GPCR_hM3: NovaScreen (NVS) G Protein-Coupled Receptor Assay for human Muscarinic, M3 Receptor (AID 2283272)
Method in brief: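 Radioligand displacement binding on human M3 receptor in CHO-derived membranes, 1 h incubation, filter-based scintillation counting. Primary screen in duplicate at 25 uM; actives followed up in concentration series; loss of signal versus DMSO.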

[6] = molecular target: Muscarinic acetylcholine receptor M2 (Homo sapiens) (UniProt P08172); assay: NVS_GPCR_hM2: NovaScreen (NVS) G Protein-Coupled Receptor Assay for human Muscarinic, M2 Receptor (AID 2283273)
Method in brief: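 Cell-free radioligand binding using membranes from CHO cells expressing the receptor; filter-based scintillation counting after 1 hour of compound exposure. Loss of specific binding relative to DMSO baseline; primary screen at 25 uM in duplicate, actives then run in concentration series.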

[7] = molecular target: human Muscarinic, M4 Receptor, CHRM4 (gene 1132) (UniProt P08173); assay: NVS_GPCR_hM4: NovaScreen (NVS) G Protein-Coupled Receptor Assay for human Muscarinic, M4 Receptor (AID 2283274)
Method in brief: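 Cell-free radioligand displacement using CHO-derived human M4 receptor protein, 1 h after dosing; bound radioactivity by filtration and scintillation counting. Primary screen single 25 uM duplicate, actives followed in concentration series.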

[8] = molecular target: human Dopamine Receptor D2 (DRD2), DRD2 (gene 1813) (UniProt P14416); assay: NVS_GPCR_hDRD2s: NovaScreen (NVS) G Protein-Coupled Receptor Assay for human Dopamine Receptor D2 (DRD2) (AID 2283266)
Method in brief: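 Radioligand displacement used human DRD2 membranes extracted from CHO cells and was read by filter-based scintillation counting after 1.5 hours. Primary screening was in duplicate at 25 uM. Loss of signal versus DMSO was fitted, with concentration series in follow-up.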

[9] = molecular target: D(1A) dopamine receptor (Homo sapiens) (UniProt P21728); assay: NVS_GPCR_hDRD1: NovaScreen (NVS) G Protein-Coupled Receptor Assay for human Dopamine Receptor D1 (DRD1) (AID 2283269)
Method in brief: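 Cell-free radioligand binding to human DRD1 from HEK293 membranes, read 1 h after dosing by filter-based scintillation counting. Loss of signal versus DMSO baseline marks displacement. Primary screen at 25 uM single concentration in duplicate; actives followed up in concentration series.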

[10] = molecular target: human Neuropeptide Receptor Y1 (NPY1), NPY1R (gene 4886) (UniProt P25929); assay: NVS_GPCR_hNPY1: NovaScreen (NVS) G Protein-Coupled Receptor Assay for human Neuropeptide Receptor Y1 (NPY1) (AID 2283276)
Method in brief: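 Cell-free radioligand binding using receptor extracted from SK-N-MC cells, 1 h incubation, filter-based scintillation counting. Primary screen single concentration 25 uM in duplicate; actives followed in concentration series. Loss of bound signal scored versus DMSO.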

[11] = molecular target: human Neurokinin, NK2 Receptor, TACR2 (gene 6865) (UniProt P21452); assay: NVS_GPCR_hNK2: NovaScreen (NVS) G Protein-Coupled Receptor Assay for human Neurokinin, NK2 Receptor (AID 2283278);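 also: actives reduce bound radioligand signal relative to DMSO baseline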
Method in brief: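 CHO-derived membrane protein, radioligand displacement, filter scintillation read at 4 h post-dose. Single-point 25 uM in duplicate, then concentration series for actives; DMSO as negative control.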

[12] = tested on: rabbit Platelet Activating Factor Receptor (PAF), gene 100354046; assay: NVS_GPCR_rabPAF: NovaScreen (NVS) G Protein-Coupled Receptor Assay for rabbit Platelet Activating Factor Receptor (PAF) (AID 2283287)
Method in brief: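 Rabbit platelet membrane preparation; radioligand displacement read by filter-based scintillation counting 1 h after dosing, loss of signal versus DMSO. Primary screen in duplicate at 25 uM, actives followed up in concentration series.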

[13] = molecular target: human Adrenergic, Beta 3 Receptor (Adrb3), ADRB3 (gene 155) (UniProt P13945); assay: NVS_GPCR_hAdrb3: NovaScreen (NVS) G Protein-Coupled Receptor Assay for human Adrenergic, Beta 3 Receptor (Adrb3) (AID 2283262)
Method in brief: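 Membranes from SK-N-MC cells pretreated with isoproterenol and 8-bromo-cAMP were used in a radioligand competitive displacement binding assay. Binding was read by filter-based scintillation counting 1 hour after dosing. Primary screening was in duplicate at 25 uM, with concentration series in follow-up.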

[14] = molecular target: mouse Cholecystokinin, CCK1 Receptor (CCKA), Cckar (gene 12425) (UniProt O08786); assay: NVS_GPCR_mCCKAPeripheral: NovaScreen (NVS) G Protein-Coupled Receptor Assay for mouse Cholecystokinin, CCK1 Receptor (CCKA) (AID 2283285)
Method in brief: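 Radioligand competitive displacement on mouse pancreatic membranes, 2 h incubation; filter-based scintillation counting, loss of signal versus DMSO. Single-concentration screen at 25 uM in duplicate, actives retested in concentration-response up to 50 uM.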

[15] = molecular target: human Neurotensin Receptor (NTS), NTSR1 (gene 4923) (UniProt P30989); assay: NVS_GPCR_hNTS: NovaScreen (NVS) G Protein-Coupled Receptor Assay for human Neurotensin Receptor (NTS) (AID 2283279)
Method in brief: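 Radioligand displacement on human NTSR1 protein from CHO cells, cell-free, 1 h, filter-based scintillation counting. Primary screen at 25 uM in duplicate; hits rerun in concentration-response up to 50 uM.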

[16] = molecular target: human Dopamine Receptor D4.4 (DRD4.4), DRD4 (gene 1815) (UniProt P21917); assay: NVS_GPCR_hDRD4.4: NovaScreen (NVS) G Protein-Coupled Receptor Assay for human Dopamine Receptor D4.4 (DRD4.4) (AID 2283264)
Method in brief: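 Radioligand displacement on human DRD4.4 from CHO-derived membranes, 1 hour incubation, bound counts read by filtration and scintillation. Primary screen in duplicate at 25 uM; actives followed up in concentration series.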

[17] = molecular target: rat Serotonin, 5-Hydroxytryptamine Receptor 1 (5HT1), Non-Selective Binding, Htr1a (gene 24473) (UniProt P19327); assay: NVS_GPCR_r5HT1_NonSelective: NovaScreen (NVS) G Protein-Coupled Receptor Assay for rat Serotonin, 5-Hydroxytryptamine Receptor 1 (5HT1), Non-Selective Binding (AID 2283286)
Method in brief: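 Rat cortical membranes, radioligand displacement, 1 h incubation, read by filter scintillation. Primary screen in duplicate at 25 uM. Hits (e.g. ≥30% inhibition) went to concentration-response up to 50 uM, fitted as loss of binding versus DMSO.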

Sequence of human Histamine 1 Receptor (H1), HRH1 (gene 3269) (P35367 whole entry, looked up): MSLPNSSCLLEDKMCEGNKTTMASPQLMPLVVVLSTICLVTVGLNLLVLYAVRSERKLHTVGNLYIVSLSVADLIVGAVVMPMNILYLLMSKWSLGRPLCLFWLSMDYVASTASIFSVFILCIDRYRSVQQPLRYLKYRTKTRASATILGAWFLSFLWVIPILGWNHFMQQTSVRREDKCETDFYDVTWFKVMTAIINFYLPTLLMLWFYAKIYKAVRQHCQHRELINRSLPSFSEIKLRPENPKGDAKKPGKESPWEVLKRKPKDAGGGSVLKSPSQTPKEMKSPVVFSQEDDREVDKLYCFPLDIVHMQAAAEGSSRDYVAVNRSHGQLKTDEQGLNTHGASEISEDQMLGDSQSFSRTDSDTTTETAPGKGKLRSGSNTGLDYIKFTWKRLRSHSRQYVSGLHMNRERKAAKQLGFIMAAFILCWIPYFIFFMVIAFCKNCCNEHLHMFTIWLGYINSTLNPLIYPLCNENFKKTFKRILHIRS
Sequence of Type-1 angiotensin II receptor (Homo sapiens) (P30556 whole entry, looked up): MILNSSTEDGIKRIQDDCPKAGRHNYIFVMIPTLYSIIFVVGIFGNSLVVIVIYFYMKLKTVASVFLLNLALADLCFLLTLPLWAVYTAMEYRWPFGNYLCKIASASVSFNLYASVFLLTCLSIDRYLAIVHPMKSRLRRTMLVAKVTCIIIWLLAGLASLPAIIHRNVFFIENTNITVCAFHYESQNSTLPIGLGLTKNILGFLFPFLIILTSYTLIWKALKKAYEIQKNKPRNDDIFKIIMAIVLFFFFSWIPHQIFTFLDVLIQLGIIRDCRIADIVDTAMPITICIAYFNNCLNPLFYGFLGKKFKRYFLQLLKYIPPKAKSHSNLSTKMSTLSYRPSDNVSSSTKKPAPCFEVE
Sequence of Muscarinic acetylcholine receptor M1 (Homo sapiens) (P11229 whole entry, looked up): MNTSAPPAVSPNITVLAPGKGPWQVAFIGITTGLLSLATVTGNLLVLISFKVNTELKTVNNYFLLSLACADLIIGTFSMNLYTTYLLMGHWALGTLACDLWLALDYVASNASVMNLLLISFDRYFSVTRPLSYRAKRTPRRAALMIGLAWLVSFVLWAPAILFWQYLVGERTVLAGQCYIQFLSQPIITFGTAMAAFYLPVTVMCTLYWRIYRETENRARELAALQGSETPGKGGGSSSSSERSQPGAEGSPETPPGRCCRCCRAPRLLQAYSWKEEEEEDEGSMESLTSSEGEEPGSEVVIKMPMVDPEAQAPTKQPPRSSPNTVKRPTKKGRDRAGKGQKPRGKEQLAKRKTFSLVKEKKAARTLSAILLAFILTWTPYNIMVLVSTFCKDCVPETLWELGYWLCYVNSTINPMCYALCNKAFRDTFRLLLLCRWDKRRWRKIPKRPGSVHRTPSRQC
Sequence of D(1A) dopamine receptor (Homo sapiens) (P21728 whole entry, looked up): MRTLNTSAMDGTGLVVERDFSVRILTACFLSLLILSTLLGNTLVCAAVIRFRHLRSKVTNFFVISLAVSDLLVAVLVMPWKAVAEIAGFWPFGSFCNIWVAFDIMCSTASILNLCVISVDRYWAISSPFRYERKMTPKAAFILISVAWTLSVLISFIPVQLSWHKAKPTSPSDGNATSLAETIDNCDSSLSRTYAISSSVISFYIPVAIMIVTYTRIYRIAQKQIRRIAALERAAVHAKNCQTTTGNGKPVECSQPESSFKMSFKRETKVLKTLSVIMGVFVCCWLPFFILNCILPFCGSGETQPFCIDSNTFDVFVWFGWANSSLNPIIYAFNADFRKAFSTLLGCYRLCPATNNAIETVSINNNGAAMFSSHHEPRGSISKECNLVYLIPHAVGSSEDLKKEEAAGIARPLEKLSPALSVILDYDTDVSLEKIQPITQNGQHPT
Sequence of human Leukotriene B4 Receptor 1 (LTB4-BLT1), LTB4R (gene 1241) (Q15722 whole entry, looked up): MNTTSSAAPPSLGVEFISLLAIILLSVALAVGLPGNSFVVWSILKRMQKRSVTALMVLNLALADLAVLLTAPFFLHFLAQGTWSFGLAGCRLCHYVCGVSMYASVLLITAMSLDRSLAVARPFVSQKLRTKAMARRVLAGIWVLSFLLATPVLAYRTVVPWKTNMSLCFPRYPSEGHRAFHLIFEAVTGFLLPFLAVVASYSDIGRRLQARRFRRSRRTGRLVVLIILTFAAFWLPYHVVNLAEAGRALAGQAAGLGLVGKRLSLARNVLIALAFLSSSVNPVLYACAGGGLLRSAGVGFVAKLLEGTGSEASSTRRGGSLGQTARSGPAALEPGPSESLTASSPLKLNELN
Sequence of human Muscarinic, M4 Receptor, CHRM4 (gene 1132) (P08173 whole entry, looked up): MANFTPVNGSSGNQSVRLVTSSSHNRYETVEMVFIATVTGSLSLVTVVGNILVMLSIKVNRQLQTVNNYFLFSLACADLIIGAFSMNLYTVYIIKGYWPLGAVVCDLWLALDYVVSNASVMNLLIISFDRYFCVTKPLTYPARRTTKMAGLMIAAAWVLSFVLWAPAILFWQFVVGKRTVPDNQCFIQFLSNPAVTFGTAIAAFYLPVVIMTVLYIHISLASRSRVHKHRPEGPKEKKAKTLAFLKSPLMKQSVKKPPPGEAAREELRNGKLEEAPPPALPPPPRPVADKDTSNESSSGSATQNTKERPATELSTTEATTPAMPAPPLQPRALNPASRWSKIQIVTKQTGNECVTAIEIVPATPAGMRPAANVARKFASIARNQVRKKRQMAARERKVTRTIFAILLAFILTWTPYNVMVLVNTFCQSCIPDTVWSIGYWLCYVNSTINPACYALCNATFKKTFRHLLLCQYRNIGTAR
Sequence of Muscarinic acetylcholine receptor M2 (Homo sapiens) (P08172 whole entry, looked up): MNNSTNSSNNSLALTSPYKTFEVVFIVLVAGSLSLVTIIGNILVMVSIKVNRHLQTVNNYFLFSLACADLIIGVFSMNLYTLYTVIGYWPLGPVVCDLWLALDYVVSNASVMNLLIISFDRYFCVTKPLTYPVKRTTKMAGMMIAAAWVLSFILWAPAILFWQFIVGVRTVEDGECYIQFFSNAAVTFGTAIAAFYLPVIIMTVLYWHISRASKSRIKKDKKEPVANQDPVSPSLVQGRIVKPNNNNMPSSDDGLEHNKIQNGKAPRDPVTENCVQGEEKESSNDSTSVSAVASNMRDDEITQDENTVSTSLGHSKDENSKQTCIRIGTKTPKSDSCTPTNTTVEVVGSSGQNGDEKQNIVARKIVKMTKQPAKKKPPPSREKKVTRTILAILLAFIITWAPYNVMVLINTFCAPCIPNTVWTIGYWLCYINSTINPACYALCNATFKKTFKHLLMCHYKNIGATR
Sequence of Muscarinic acetylcholine receptor M3 (Homo sapiens) (P20309 whole entry, looked up): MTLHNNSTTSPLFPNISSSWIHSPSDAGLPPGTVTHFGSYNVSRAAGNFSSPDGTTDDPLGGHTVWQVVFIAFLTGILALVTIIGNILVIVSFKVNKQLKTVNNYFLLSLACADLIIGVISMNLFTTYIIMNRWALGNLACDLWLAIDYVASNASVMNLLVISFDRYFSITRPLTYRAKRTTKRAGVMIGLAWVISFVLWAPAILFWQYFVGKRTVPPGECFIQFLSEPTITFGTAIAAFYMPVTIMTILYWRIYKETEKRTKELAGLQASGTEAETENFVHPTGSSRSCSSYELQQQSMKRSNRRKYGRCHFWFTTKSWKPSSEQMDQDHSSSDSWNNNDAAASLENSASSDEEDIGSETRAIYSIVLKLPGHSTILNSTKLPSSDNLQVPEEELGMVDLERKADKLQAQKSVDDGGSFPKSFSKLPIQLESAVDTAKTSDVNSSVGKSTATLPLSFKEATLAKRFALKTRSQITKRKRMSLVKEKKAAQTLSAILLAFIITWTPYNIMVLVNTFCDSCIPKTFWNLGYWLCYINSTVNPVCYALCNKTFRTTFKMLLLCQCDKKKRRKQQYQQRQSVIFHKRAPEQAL
Sequence of human Dopamine Receptor D2 (DRD2), DRD2 (gene 1813) (P14416 whole entry, looked up): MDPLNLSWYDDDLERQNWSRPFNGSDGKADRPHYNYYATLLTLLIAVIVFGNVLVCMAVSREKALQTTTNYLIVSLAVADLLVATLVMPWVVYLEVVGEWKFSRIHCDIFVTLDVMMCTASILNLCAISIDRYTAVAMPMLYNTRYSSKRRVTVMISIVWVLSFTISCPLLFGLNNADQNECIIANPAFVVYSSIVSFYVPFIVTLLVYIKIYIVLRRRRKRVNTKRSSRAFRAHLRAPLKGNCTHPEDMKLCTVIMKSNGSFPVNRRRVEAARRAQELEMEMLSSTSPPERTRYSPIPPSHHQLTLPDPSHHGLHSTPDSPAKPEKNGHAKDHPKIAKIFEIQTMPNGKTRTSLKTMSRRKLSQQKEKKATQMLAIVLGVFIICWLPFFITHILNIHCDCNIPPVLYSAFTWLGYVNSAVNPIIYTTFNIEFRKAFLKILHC
Sequence of human Dopamine Receptor D4.4 (DRD4.4), DRD4 (gene 1815) (P21917 whole entry, looked up): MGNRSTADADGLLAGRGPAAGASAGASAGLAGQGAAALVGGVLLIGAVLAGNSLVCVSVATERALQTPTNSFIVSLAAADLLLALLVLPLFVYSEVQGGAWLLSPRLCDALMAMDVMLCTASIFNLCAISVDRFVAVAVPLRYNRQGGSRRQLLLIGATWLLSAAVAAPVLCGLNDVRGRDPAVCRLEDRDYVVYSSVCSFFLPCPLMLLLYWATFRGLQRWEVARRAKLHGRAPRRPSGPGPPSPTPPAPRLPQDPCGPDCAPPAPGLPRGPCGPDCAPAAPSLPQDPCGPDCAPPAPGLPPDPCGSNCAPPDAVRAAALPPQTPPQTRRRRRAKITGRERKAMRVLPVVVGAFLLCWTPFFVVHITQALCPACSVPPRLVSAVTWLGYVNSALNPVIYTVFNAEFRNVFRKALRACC
Sequence of human Neurokinin, NK2 Receptor, TACR2 (gene 6865) (P21452 whole entry, looked up): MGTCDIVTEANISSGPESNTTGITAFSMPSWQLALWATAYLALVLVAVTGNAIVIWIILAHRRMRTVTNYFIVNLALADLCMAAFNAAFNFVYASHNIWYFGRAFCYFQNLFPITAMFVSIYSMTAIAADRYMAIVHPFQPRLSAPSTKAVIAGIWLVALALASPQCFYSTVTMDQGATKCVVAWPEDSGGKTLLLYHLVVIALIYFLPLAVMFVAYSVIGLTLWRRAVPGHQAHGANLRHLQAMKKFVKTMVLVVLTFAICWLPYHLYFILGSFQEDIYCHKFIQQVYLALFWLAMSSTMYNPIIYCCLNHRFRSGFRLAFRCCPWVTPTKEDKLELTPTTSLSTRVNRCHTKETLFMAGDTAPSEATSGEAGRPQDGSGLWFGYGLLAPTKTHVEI

COC(=O)N(C(=O)N1CO[C@@]2(C(=O)OC)Cc3cc(Cl)ccc3C2=N1)c1ccc(OC(F)(F)F)cc1
outcome [1]: inactive | outcome [2]: inactive

Clc1nc(Cl)nc(Nc2ccccc2Cl)n1
outcome [3]: inactive

CCCCC(C#N)(Cn1cncn1)c1ccc(Cl)cc1 (stereo not drawn)
AC50 [4]: 5.56 µM (active) | AC50 [5]: 8.08 µM (active) | AC50 [6]: 14.6 µM (active) | AC50 [7]: 7.69 µM (active)

O=C1C2CC=CCC2C(=O)N1SC(Cl)(Cl)Cl (stereo not drawn)
AC50 [1]: 13.4 µM (active) | AC50 [8]: 25 µM (active) | AC50 [9]: 9.65 µM (active) | AC50 [10]: 9.25 µM (active) | AC50 [11]: 4.9 µM (active)

CC(C)=CC1C(C(=O)OCc2coc(Cc3ccccc3)c2)C1(C)C (stereo not drawn)
AC50 [9]: 11.5 µM (active)

COP(=S)(OC)SCn1nnc2ccccc2c1=O
outcome [3]: inactive | AC50 [12]: 25 µM (active)

COCC(C)N(C(=O)CCl)c1c(C)csc1C (stereo not drawn)
outcome [2]: inactive

CC(C)Oc1cccc(NC(=O)c2ccccc2C(F)(F)F)c1
outcome [13]: inactive

CCC(C)n1c(=O)[nH]c(C)c(Br)c1=O (stereo not drawn)
outcome [3]: inactive | outcome [5]: inactive

O=c1n(Cl)c(=O)n(Cl)c(=O)n1Cl
outcome [4]: inactive | outcome [12]: inactive

CC1(C)C(C=C(Cl)Cl)C1C(=O)OC(C#N)c1cccc(Oc2ccccc2)c1 (stereo not drawn)
outcome [1]: inactive | outcome [11]: inactive | AC50 [14]: 17.1 µM (active)

Cn1c(-c2ccccc2)cc(-c2ccccc2)[n+]1C
AC50 [4]: 2.84 µM (active) | AC50 [5]: 9.02 µM (active) | AC50 [6]: 3.97 µM (active) | AC50 [7]: 7.59 µM (active) | outcome [15]: inactive

CCCN(CC)CC1COC2(CCC(C(C)(C)C)CC2)O1 (stereo not drawn)
AC50 [16]: 7.95 µM (active) | outcome [8]: inactive | AC50 [4]: 4.97 µM (active) | AC50 [5]: 8.78 µM (active) | AC50 [6]: 4.96 µM (active) | AC50 [7]: 3.3 µM (active)

COc1cc(OC)nc(NC(=O)NS(=O)(=O)c2ncccc2OCC(F)(F)F)n1
outcome [2]: inactive

CCOc1cc(C(C)(C)C)ccc1C1COC(c2c(F)cccc2F)=N1 (stereo not drawn)
outcome [9]: inactive

CCCCOCN(C(=O)CCl)c1c(CC)cccc1CC
outcome [2]: inactive

Cc1ccc(N=CN(C)C=Nc2ccc(C)cc2C)c(C)c1
outcome [9]: inactive | outcome [7]: inactive | AC50 [17]: 463 nM (active)

N#Cc1c[nH]cc1-c1cccc2c1OC(F)(F)O2
outcome [16]: inactive | outcome [4]: inactive
